Source: PubChem BioAssay
Compounds with a hit are over-represented: about 31% of the library has one in this group of screens.
CYP2C9 inh: blockers of cytochrome P450 2C9 activity – biochemical, luminescence, ADME assay, primary screen; P11712; CYP2C9 Supersomes, luciferin-H conversion; inhibition, % at 5 µM; actives 20% (n = 96,000); AID 777, 2007;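 active means blocking of liver enzyme CYP2C9 beyond about 50% at 5 µM, limit read from the data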
Target sequence (P11712 whole entry, looked up): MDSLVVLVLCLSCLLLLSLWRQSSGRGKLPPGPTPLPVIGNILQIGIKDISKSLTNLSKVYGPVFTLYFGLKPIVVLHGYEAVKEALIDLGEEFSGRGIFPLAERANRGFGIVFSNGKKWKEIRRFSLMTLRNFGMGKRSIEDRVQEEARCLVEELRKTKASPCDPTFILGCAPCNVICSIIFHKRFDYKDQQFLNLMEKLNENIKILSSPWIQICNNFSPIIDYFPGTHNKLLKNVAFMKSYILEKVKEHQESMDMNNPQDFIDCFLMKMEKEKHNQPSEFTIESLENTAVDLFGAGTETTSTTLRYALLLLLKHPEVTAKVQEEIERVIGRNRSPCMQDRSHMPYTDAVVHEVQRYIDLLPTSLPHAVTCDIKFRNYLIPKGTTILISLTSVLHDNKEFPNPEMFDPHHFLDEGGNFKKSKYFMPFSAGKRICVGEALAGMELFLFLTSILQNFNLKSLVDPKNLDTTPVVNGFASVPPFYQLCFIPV
CYP2C19 act: human CYP2C19 activators, primary screen, biochemical, luminescence | 96,000 tested, under 10 active | Cytochrome P450 2C19 (Homo sapiens), P33261 | AID 1025, 2008 | recombinant CYP2C19, luciferin-H EGE luminescence; hits give high values; 0 = fully inhibited enzyme, 1 = untreated enzyme | activation factor at 5 µM;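 active means activation factor of at least 2 at 5 µM in the primary screen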;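 further: 0 = wells with 2.5 mM tranylcypromine and 1 = vehicle-only wells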
CYP2C19 inh: blockers of cytochrome P450 2C19 activity – biochemical, luminescence, ADME assay, primary screen | P33261 | CYP2C19 Supersomes, luciferin-H EGE luminescence, 30 min | inhibition, % at 5 µM | actives 21% (n = 96,000) | AID 778, 2007;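 active means CYP2C19 inhibition above a set limit at 5 µM in the primary screen, cut at about 50% in these data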;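 further: plate controls were negative control wells for no effect and 2.5 mM tranylcypromine positive control for full effect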
CYP2C9 act: human CYP2C9 activators, primary screen, biochemical, luminescence. Cytochrome P450 2C9 (Homo sapiens), P11712. recombinant CYP2C9, luciferin-H conversion; hits give high values; factor 1 = untreated enzyme, 0 = blocked. activation factor at 5 µM. actives 1.4% (n = 96,000);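 active means activation factor of 2 or more for CYP2C9 at a 5 µM dose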;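 further: 0 = sulfaphenazole-blocked wells and 1 = vehicle-only wells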
Active calls of the source: *.

What do the screens show for `CCOC(=O)c1oc2cc(O)c(CC)cc2c(=O)c1-c1ccc2c(c1)OCCO2`?
CYP2C9 inh: 99*; CYP2C19 act: 0.7; CYP2C19 inh: 34; CYP2C9 act: 0

What do the screens show for `COc1ccc(CCn2c(SCC(=O)Nc3cc(C)on3)nc3ccccc3c2=O)cc1OC`?
CYP2C9 inh: 51*; CYP2C19 act: 0.4; CYP2C19 inh: 64*; CYP2C9 act: 0.5

Results for Cc1cccc(OCc2nnc3n2CCCCC3)c1 ?
CYP2C9 inh: -16; CYP2C19 act: 0.9; CYP2C19 inh: 14; CYP2C9 act: 1.2

How did CCOC(=O)c1ccc(NC(=O)C2=C(C)Nc3nc(CCCO)nn3C2c2cccc(C)c2)cc1 (stereo not given) do in these assays?
CYP2C9 inh: 17; CYP2C19 act: 0.8; CYP2C19 inh: 15; CYP2C9 act: 0.8

What do the screens show for `COc1ccc(N(CC(=O)NCc2cccnc2)S(=O)(=O)c2c(C)nn(C)c2C)cc1`?
CYP2C9 inh: 14; CYP2C19 act: 0.4; CYP2C19 inh: 64*; CYP2C9 act: 0.9

How did Cc1nn(-c2ccccc2)c2sc(C(=O)N(CC(=O)NC(C)(C)C)Cc3ccco3)cc12 do in these assays?
CYP2C9 inh: 56*; CYP2C19 act: 0.8; CYP2C19 inh: 25; CYP2C9 act: 0.4

How did O=C(c1ccc([N+](=O)[O-])cc1)N(Cc1ccc(Cl)cc1)N1C(=O)CCCC1=O do in these assays?
CYP2C9 inh: 12; CYP2C19 act: 0.5; CYP2C19 inh: 51*; CYP2C9 act: 0.9

How did Cc1ccc(CCNC(=O)CN2CCN(Cc3ccccc3F)C2=O)cc1 do in these assays?
CYP2C9 inh: 81*; CYP2C19 act: 0.5; CYP2C19 inh: 48; CYP2C9 act: 0.2

What do the screens show for `CCOC(=O)N1CCN(c2nc(-c3ccc(Cl)cc3)cs2)CC1`?
CYP2C9 inh: -1; CYP2C19 act: 0.8; CYP2C19 inh: 17; CYP2C9 act: 1

How did O=C1CCCC2=C1C1(CCCC1)N=C(Nc1nc3ccccc3s1)N2 do in these assays?
CYP2C9 inh: -18; CYP2C19 act: 1.2; CYP2C19 inh: -17; CYP2C9 act: 1.2

Results for CCN(CC)S(=O)(=O)c1cccc2cc(C(=O)O)c(O)cc12 ?
CYP2C9 inh: 71*; CYP2C19 act: 1; CYP2C19 inh: 4; CYP2C9 act: 0.3

Results for Cc1cc(C)nc(Sc2nc(Cl)nc(N(c3ccccc3)c3ccccc3)n2)n1 ?
CYP2C9 inh: 52*; CYP2C19 act: 0.3; CYP2C19 inh: 67*; CYP2C9 act: 0.5

Results for COc1cccc(-c2cc3nc(-c4ccccc4)cc(N4CCC5(CC4)OCCO5)n3n2)c1 ?
CYP2C9 inh: 55*; CYP2C19 act: 0.7; CYP2C19 inh: 34; CYP2C9 act: 0.4

What do the screens show for `CCOCCCNC(=O)N[C@@H](Cc1ccccc1)C(=O)OC`?
CYP2C9 inh: -17; CYP2C19 act: 1; CYP2C19 inh: -1; CYP2C9 act: 1.2

What do the screens show for `Cc1ccc(Cn2nnc3c(=O)[nH]c(C4CCCN(C(=O)Nc5ccc(F)cc5F)C4)nc32)cc1` (stereo not given)?
CYP2C9 inh: 54*; CYP2C19 act: 0.6; CYP2C19 inh: 40; CYP2C9 act: 0.5

How did C=CCNC(=O)c1onc(CSc2ccc(OC)cc2)c1C(=O)O do in these assays?
CYP2C9 inh: 52*; CYP2C19 act: 1; CYP2C19 inh: -3; CYP2C9 act: 0.5

How did O=C(Cn1c(=O)oc2cc(S(=O)(=O)N3CCCC3)ccc21)NCc1ccccn1 do in these assays?
CYP2C9 inh: 42; CYP2C19 act: 1.1; CYP2C19 inh: -14; CYP2C9 act: 0.6

Results for CC(=O)c1c(C)[nH]c(C(=O)OCn2nnc3ccccc3c2=O)c1C ?
CYP2C9 inh: -9; CYP2C19 act: 0.9; CYP2C19 inh: 11; CYP2C9 act: 1.1

How did c1cnc2ccc(C(c3nnnn3C3CCCC3)N3CCN(c4nc5ccccc5s4)CC3)cc2c1 (stereo not given) do in these assays?
CYP2C9 inh: 88*; CYP2C19 act: 0.3; CYP2C19 inh: 70*; CYP2C9 act: 0.1

What do the screens show for `CCOC(=O)c1c(C)[nH]c2cc(Br)c(OC)cc12`?
CYP2C9 inh: 40; CYP2C19 act: 0.6; CYP2C19 inh: 41; CYP2C9 act: 0.6

What do the screens show for `CC(C)C(=O)c1cc2c(cc1NC(=O)c1cccs1)OCCO2`?
CYP2C9 inh: 17; CYP2C19 act: 1; CYP2C19 inh: -3; CYP2C9 act: 0.8

Results for Fc1ccc(N2CCN(c3ccc4c(C(F)(F)F)cc(C(F)(F)F)nc4n3)CC2)cc1 ?
CYP2C9 inh: -40; CYP2C19 act: 0.8; CYP2C19 inh: 21; CYP2C9 act: 1.4

What do the screens show for `Cn1c(=O)[nH]c(=O)c2c1nc(N(CCO)Cc1ccccc1)n2CCCc1ccccc1`?
CYP2C9 inh: 65*; CYP2C19 act: 0.8; CYP2C19 inh: 16; CYP2C9 act: 0.3

Results for COc1ccccc1N1CCN(S(=O)(=O)c2cccs2)CC1 ?
CYP2C9 inh: 83*; CYP2C19 act: 0.7; CYP2C19 inh: 28; CYP2C9 act: 0.2

What do the screens show for `CCCOc1ccc(N2C(=O)CC(N3CCN(c4nc5ccccc5s4)CC3)C2=O)cc1` (stereo not given)?
CYP2C9 inh: -15; CYP2C19 act: 1.2; CYP2C19 inh: -21; CYP2C9 act: 1.2

Results for COc1ccccc1-c1nnc2n1N=C(C)CS2 ?
CYP2C9 inh: -1; CYP2C19 act: 0.9; CYP2C19 inh: 15; CYP2C9 act: 1

Results for CCOc1ccc(-c2nn(-c3ccccc3)cc2/C=C2\SC(=S)N(C3CCS(=O)(=O)C3)C2=O)cc1 (stereo not given) ?
CYP2C9 inh: -32; CYP2C19 act: 1; CYP2C19 inh: -1; CYP2C9 act: 1.3

How did Cc1ccc(C=Nc2ccc(N(C)C)cc2)o1 do in these assays?
CYP2C9 inh: 44; CYP2C19 act: 0.5; CYP2C19 inh: 52*; CYP2C9 act: 0.6

Results for COc1ccc(C(=O)c2ccccc2)c2c(O)ccc(C(=O)c3ccccc3)c12 ?
CYP2C9 inh: 44; CYP2C19 act: 1.3; CYP2C19 inh: -29; CYP2C9 act: 0.6

What do the screens show for `COc1cccc(-c2[nH]nc3c2C(c2ccoc2)C(C#N)=C(N)O3)c1` (stereo not given)?
CYP2C9 inh: 50; CYP2C19 act: 0.1; CYP2C19 inh: 87*; CYP2C9 act: 0.5

How did C=CCSc1nc(N)c(C(=O)Nc2ccccc2OC)cc1C(=O)Nc1ccccc1 do in these assays?
CYP2C9 inh: 61*; CYP2C19 act: 1.1; CYP2C19 inh: -12; CYP2C9 act: 0.4

How did Cc1nn(C(=O)c2ccco2)c(C)c1Sc1ccc([N+](=O)[O-])cc1 do in these assays?
CYP2C9 inh: -1; CYP2C19 act: 1.1; CYP2C19 inh: -12; CYP2C9 act: 1

How did COc1cc(OC)cc(C(=O)NCCN2CCOCC2)c1 do in these assays?
CYP2C9 inh: -15; CYP2C19 act: 1; CYP2C19 inh: 2; CYP2C9 act: 1.2

What do the screens show for `O=C1CC(NCc2ccncc2)C(=O)N1c1ccccc1` (stereo not given)?
CYP2C9 inh: 91*; CYP2C19 act: 0.1; CYP2C19 inh: 94*; CYP2C9 act: 0.1
